# Laboratory results as given in ChEMBL document CHEMBL3988442, “University of Dundee, Small-Polar-MMV Screening Library” (2021).
# Screen size: about 48,000 compounds; about 13,000 (27%) showed an effect of 50% or more. This is one part of the list.
# Tested on: Wolbachia pipientis
# Test: Anti-Wolbachia Cell-Based Screen
# Type: functional
# Parameters: scale not given: in the data most compounds retested in dose-response had high values
# Settings: 5 µM
row,Compound,Percent Effect
1,CC(c1cccc(-c2nccn2CCc2cn[nH]c2)c1)N(C)C (stereo not given),8.832%
2,Cc1cc(C)n(CC2CCCCN2C(=O)c2ccc(C(N)=O)cc2)n1 (stereo not given),111.1%
3,COCCCC1CCCCN1Cc1cc(F)ccc1-n1cccn1 (stereo not given),-9.489%
4,CCOC(=O)COc1cccc(NC(=O)C2COCCO2)c1 (stereo not given),-0.4507%
5,CCc1nnc(CN2CCC(C3CCCCCN3C(=O)C3CC3)CC2)o1 (stereo not given),5.041%
6,COc1ccccc1OCCCN1C(=O)CCNC1=O,100.1999%
7,CSc1nsc(NC(=O)c2cc(C3CC3)nn2C)n1,105.4%
8,Cl.Cl.c1c(CN2CCCCC2)nc2n1CCNC2,4.844%
9,Cn1ccc(NC(=O)Cc2cccc(F)c2)n1,-26.85%
10,C[C@@H](NC(=O)c1cccn1C)c1c(-c2ccc(Cl)cc2)noc1C(=O)O,1.666%
11,CSCCNC(=O)c1ccc(OC2CCN(CC(C)(C)C)CC2)c(Cl)c1,-14.62%
12,COc1cc(OC)cc(N2CCC(NCc3cc[nH]n3)C2)c1 (stereo not given),-8.563%
13,Cl.NC(c1ccc(Cl)cc1)c1cccs1 (stereo not given),-4.089%
14,CC(NCc1ccc(OCC(N)=O)cc1)c1ccc(Cl)c(Cl)c1.Cl (stereo not given),11.22%
15,O=C(O)C(F)(F)F.O=C(c1ccc(F)cc1)N1CCC2(CC1)CC(N1CCOCC1)C2,98.46%
16,O=C(c1nc2c(s1)CCCN2CC1CC1)N1CCCC1,21.73%
17,CC(C)N1CCC(CC(=O)NC(C(=O)O)c2ccc(F)cc2)CC1 (stereo not given),7.704%
18,CN1CCc2nnc(C3CCCN3S(=O)(=O)c3ccc(F)cc3)n2CC1 (stereo not given),101.3%
19,Cc1noc(C2CCN(C(=O)CCNc3ncccn3)CC2)n1,14.51%
20,CSCC(=O)N1C[C@H]2CC[C@@H]1CN(C1Cc3ccccc3C1)C2,0.6506%
21,O=C(COc1ccccc1F)N1CCCCC1c1ccn2ccnc2n1 (stereo not given),107.9%
22,Cc1nn(C)c2ncc(NC(=O)N(C)Cc3cnn(C)c3)cc12,3.959%
23,CN(C)CCN1CCC(NC2CSCCc3ccccc32)CC1 (stereo not given),-11.44%
24,Cc1cnn(CC2CCN(CC(O)COc3ccccc3)CC2)c1 (stereo not given),7.728%
25,CNc1ncc(CN(C)C(=O)c2ccccc2C2CCNC2)cn1 (stereo not given),-12.29%

row,Compound,Percent Effect
1,CSCCc1c(-c2ccccc2)ncn1CC(C)(C)N1CCCC1,-6.465%
2,COCC(=O)N1CCC2(C1)c1ccccc1S(=O)(=O)N2CCC(C)C (stereo not given),110.5%
3,CC(C)(C)C(=O)N1C[C@H](c2ccsc2)[C@H]2CN(C3CCCC3)CC[C@H]21.Cl,191.9%
4,NC(=O)C1CN(C(=O)Nc2ccccc2N2CCCCCC2)CCO1 (stereo not given),3.966%
5,CN(Cc1cnn(C)c1)C(=O)c1ccnc(OC2CCC2)c1,-14.79%
6,O=C(O)c1csc(S(=O)(=O)Nc2cccc(OCC(F)(F)F)c2)c1,12.1%
7,NC(=O)CC1CCN(c2ncnc3cccc(F)c23)CC1,0.8232%
8,Cc1c(NCC(C)(C)C)cccc1C(=O)NCc1ncnn1C,-8.622%
9,O=C(OCc1cc(=O)n2cc(Br)ccc2n1)c1ccc2c(c1)OCO2,110.5%
10,CCN1CC2(CCC1=O)CCN(c1ccc(C(C)=O)cn1)CC2,0.06704%
11,Cc1cc(CNC(=O)C2CCCCN2C(=O)OC(C)(C)C)no1 (stereo not given),8.299%
12,CN1CCN(Cc2ccncc2)C(=O)C12CCN(Cc1ccsc1)CC2.O=C(O)C(F)(F)F.O=C(O)C(F)(F)F.O=C(O)C(F)(F)F,58.8%
13,CCc1ncc2c(n1)CN(Cc1nc(-c3ccco3)oc1C)CC2,106.4%
14,CS(=O)(=O)Cc1cc(Cl)c2c(c1)OCCCO2,18.55%
15,C[C@H](c1ccc(F)cc1)n1c(C2CCC2)n[nH]c1=O,13.77%
16,COc1cc(CO)c(OC)c2c1OCO2,0.3319%
17,CCC[C@H]1CN(Cc2cscn2)C[C@@H]1NC(=O)C1(COC)CCC1,6.083%
18,Cc1nc(C2CCCN(C(=O)c3sc(C)nc3C)C2)no1 (stereo not given),-10.94%
19,O=C(CNCCn1cccn1)NCC1(c2ccccc2)CC1,-4.744%
20,CC(C)Oc1ccc(CN2CCC(Cc3nnc(CO)n3C)CC2)cc1,-3.16%
21,Cl.Cl.c1c(CN2CCCC2)nc2n1CCNC2,4.335%
22,CS(=O)(=O)NCc1ncn2c1CN(C(=O)CC1CCCC1)CCC2,-15.27%
23,CCN1CC2(CC1=O)CN(C(=O)c1ccco1)CCN(C(=O)N(C)C)C2 (stereo not given),-10.83%
24,CCc1nc(N2CCCC(CCOC)(C(=O)O)C2)ncc1C (stereo not given),2.702%
25,Cc1nn(-c2ccccc2)c(C)c1CNC(=O)NC1CC1,9.435%

row,Compound,Percent Effect
1,N#Cc1ccc(NCCCOCC2CCCO2)c(F)c1 (stereo not given),-11.95%
2,Cc1nc(CN2CCCN(C(=O)CCc3ccco3)CC2)cs1,136.5%
3,CN(C1CCCCC1)S(=O)(=O)NC1CCN(c2ncccn2)CC1,-8.607%
4,CCN1CCC2(CC1)c1nc[nH]c1CCN2S(C)(=O)=O,-21.15%
5,O=C1CN(C(=O)CC2C(=O)NCCN2CC2CCCCC2)CCN1 (stereo not given),-19.63%
6,CCCS(=O)(=O)N1C[C@@H]2CC[C@H](C1)N(Cc1cscn1)C2=O,-56.87%
7,Cc1ccc(C(=O)NC2CCN(S(C)(=O)=O)CC2)c(=O)[nH]1,87.03%
8,Cl.OC1CCN(Cc2c(C3CCCNC3)[nH]c3ncccc23)CC1 (stereo not given),-8.296%
9,CC(NCc1ccc(F)cc1)c1ccc(OCC(=O)NC2CC2)cc1 (stereo not given),13.29%
10,O=C(CS(=O)(=O)Cc1cccc(Br)c1)Nc1cn[nH]c1,6.351%
11,Cn1cc2c(n1)C(CNC(=O)Cc1ccsc1)OCC2 (stereo not given),6.682%
12,COc1ccc(CN2CC(O)CN(C(=O)CC(C)C)CC2=O)cc1 (stereo not given),135.2%
13,COCCS(=O)(=O)N(Cc1cscn1)c1ccccc1,-16.91%
14,CCN(Cc1ccoc1)C(=O)NC1CCN(CC2CCCC2)CC1,-1.692%
15,Cc1nc(C(=O)N2CCCC(n3cncn3)C2)cs1 (stereo not given),-4.147%
16,CCc1c(C)[nH]c(C(C)(C)N)nc1=O.Cl,24.57%
17,CCC1CCCCCN1C(=O)c1coc(S(=O)(=O)N(C)C)c1 (stereo not given),15.41%
18,Cc1ncc2c(n1)CN(Cc1ncc(C(C)(C)C)o1)CC2,13.07%
19,COc1ccccc1CN1C(=O)O[C@@H]2CN(Cc3cccc(C)n3)C[C@@H]21,8.298%
20,Cc1nc(C)n(CC2CCCCN2CCS(C)(=O)=O)n1 (stereo not given),-3.909%
21,O=C(C1CC=CC1)N1C[C@@H]2[C@@H](C1)OCC(=O)N2Cc1cccnc1,-8.253%
22,OCC1(O)CCN(Cc2ccc(C3CCCCO3)o2)CC1 (stereo not given),2.159%
23,CCC(=O)NCCCn1c(-c2cccnc2C)cc2cccnc21.Cl,116.3%
24,Cc1noc(CN(Cc2cccs2)C2CCS(=O)(=O)C2)n1 (stereo not given),99.33%
25,O=C(c1ccncc1)N1CCCC(c2cc(C(F)F)n3ncnc3n2)C1 (stereo not given),88.08%

row,Compound,Percent Effect
1,O=C(c1ccncc1F)N1C[C@H]2CC[C@@H]1CN(Cc1cccnc1)C2,-17.68%
2,COCCC1(CNC(=O)NCC2CCCS2)CCCC1 (stereo not given),-6.803%
3,Cn1cc(C(=O)N2CCCC(c3ncc[nH]3)C2)cn1 (stereo not given),-9.118%
4,COc1ccccc1N1CCC(CNS(=O)(=O)c2cccc(C#N)c2)C1 (stereo not given),87.58%
5,CS(=O)(=O)N1CCN2C(=O)N(C3CCCCC3)C[C@H]2C1,-8.389%
6,CCOCC(=O)N1CCC(c2nccn2Cc2cscn2)CC1,-5.535%
7,CCc1ccc(O)c(C(=O)NC2CCN(Cc3ccncc3)CC2)c1,19.96%
8,COc1ccc(F)cc1C(=O)N1CCCC(n2nc(C)nc2C)C1 (stereo not given),-10.5%
9,O=S1(=O)[C@@H](c2ccccc2)[C@H](CO)CN1C1CC1,108.4%
10,Cc1nc(CN2CCCn3c(nc(Cn4ccnc4)cc3=O)C2)cs1,17.01%
11,CC(C)CN1CCN(Cc2nc3c(s2)CCCC3)[C@H]2CS(=O)(=O)C[C@H]21,-7.173%
12,CCN(CCn1cccn1)Cc1nc(-c2ccc(F)cc2)oc1C,16.6%
13,CCOC(=O)CC1(Nc2nc(C)nc3c2cnn3C)CCCCC1,107.9%
14,CC(C)CNc1cc(-c2c[nH]nc2C2CCN(C(=O)C3CC3)C2)ccn1 (stereo not given),239.9%
15,CCC(C)CS(=O)(=O)NC(=O)C1CC1 (stereo not given),-14.71%
16,O=C(NCC1(O)CCOC1)NCC1(c2ccccc2Cl)CCC1 (stereo not given),17.28%
17,CN(Cc1nnc(C2CC2)n1C)C1CCN(CCc2ccccc2)C1 (stereo not given),-2.973%
18,COCCc1ncc(CN2C[C@H](C3CC3)[C@@H](N)C2)cn1,-19.64%
19,Cc1csc(C2CCCCN2C(=O)CN(C)C(C)C)n1 (stereo not given),91.31%
20,COCCN1CCc2ncc(CN(C)C)n2CC1,-10.98%
21,CC(C)c1cnc(CN2CCCC(c3cc(C(N)=O)[nH]n3)C2)o1 (stereo not given),94.99%
22,CCC[C@H]1CN(c2nccc(OC)n2)C[C@@H]1NC(=O)C1CCOCC1,-2.049%
23,CCn1ncc2c1C(COC)CN(Cc1cccnc1)C2.O=C(O)C(F)(F)F.O=C(O)C(F)(F)F.O=C(O)C(F)(F)F (stereo not given),103%
24,CCc1cc(N2CCC(NCc3ccc(C)o3)CC2)ncn1,91.75%
25,CC(=O)c1cccc(OCCCC(=O)NCC2CCCN2C)c1 (stereo not given),-10.21%
